Measurements: ChEMBL document CHEMBL4513152, “CO-ADD screening of Yantai University (China) compounds”
Potency and affinity values are given separately.

What was measured:
Klebsiella pneumoniae = details: Concentration 32 ug.mL-1; ASSAY_TEST Inhibition of Bacterial Growth; detection method Absorption (OD600); MEDIA CAMHB; plate type 384well; NBS; CORNING #3640; time 18 hr
Candida albicans = details: 32 ug/mL
Cryptococcus neoformans = details: Concentration 32 ug.mL-1; ASSAY_TEST Inhibition of Fungal Growth; detection method Resazurin; Absorption (OD600-OD570); plate type 384well; NBS; CORNING #3640

SMILES	Inhibition (Klebsiella pneumoniae) [%]	Inhibition (Candida albicans) [%]	Inhibition (Cryptococcus neoformans) [%]
CC(=O)O[C@H]1C[C@@]2(C)C(C[C@@H](O)C3[C@@]4(C)CC[C@@H](OC(=O)c5ccccc5C(=O)Oc5ccc(CCO[N+](=O)[O-])cc5)[C@@H](C)C4CC[C@@]32C)/C1=C(\CCC=C(C)C)C(=O)OCc1ccccc1 (some centres not stated)	0.97	-5.71	-72.43
CC(=O)O[C@H]1C[C@@]2(C)C(C[C@@H](O)C3[C@@]4(C)CC[C@@H](OC(=O)C(N)C(C)C)[C@@H](C)C4CC[C@@]32C)/C1=C(\CCC=C(C)C)C(=O)OCc1ccccc1 (some centres not stated)	18.28	14.4	88.23
CC(=O)O[C@H]1C[C@@]2(C)C(C[C@@H](O)C3[C@@]4(C)CC[C@@H](OC(=O)CCCCCO[N+](=O)[O-])[C@@H](C)C4CC[C@@]32C)/C1=C(\CCC=C(C)C)C(=O)OCc1ccccc1 (some centres not stated)	-0.98	-2.51	-81.56
CC(=O)O[C@H]1C[C@@]2(C)C(CC(=O)C3[C@@]4(C)CC[C@@H](OC(=O)CCCCCO[N+](=O)[O-])[C@@H](C)C4CC[C@@]32C)/C1=C(\CCC=C(C)C)C(=O)OCc1ccccc1 (some centres not stated)	8.79	-2.93	-87.68
CC(=O)O[C@H]1C[C@@]2(C)C(C[C@@H](O)C3[C@@]4(C)CC[C@@H](OC(=O)C(N)CC(C)C)[C@@H](C)C4CC[C@@]32C)/C1=C(\CCC=C(C)C)C(=O)OCc1ccccc1 (some centres not stated)	5.15	2.67	-45.25
CC(=O)O[C@H]1C[C@@]2(C)C(C[C@@H](O)C3[C@@]4(C)CC[C@@H](OC(=O)CCC(=O)O)[C@@H](C)C4CC[C@@]32C)/C1=C(\CCC=C(C)C)C(=O)OCc1ccccc1 (some centres not stated)	31.46	-1.56	-100.19
CC(=O)O[C@H]1C[C@@]2(C)C(C[C@@H](O)C3[C@@]4(C)CC[C@@H](OC(=O)c5ccccc5C(=O)OCCc5ccc(OCCO[N+](=O)[O-])cc5)[C@@H](C)C4CC[C@@]32C)/C1=C(\CCC=C(C)C)C(=O)OCc1ccccc1 (some centres not stated)	4.99	-0.23	-57.39
CC(=O)O[C@H]1C[C@@]2(C)C(C[C@@H](O)C3[C@@]4(C)CC[C@@H](OC(=O)CCC(=O)Oc5ccc(CCO[N+](=O)[O-])cc5)[C@@H](C)C4CC[C@@]32C)/C1=C(\CCC=C(C)C)C(=O)OCc1ccccc1 (some centres not stated)	-3.54	-8.49	-78.97
CC(=O)O[C@H]1C[C@@]2(C)C(CC(=O)C3[C@@]4(C)CCC(=O)[C@@H](C)C4CC[C@@]32C)/C1=C(\CCC=C(C)C)C(=O)OCc1ccccc1 (some centres not stated)	19.97	6.47	-73.01
CC(=O)O[C@H]1C[C@@]2(C)C(C[C@@H](O)C3[C@@]4(C)CC[C@@H](O)[C@@H](C)C4CC[C@@]32C)/C1=C(\CCC=C(C)C)C(=O)On1nnc2ccccc21 (some centres not stated)	-4.91	3.88	-40.31
CC(=O)O[C@H]1C[C@@]2(C)C(C[C@@H](O)C3[C@@]4(C)CC[C@@H](O)[C@@H](C)C4CC[C@@]32C)/C1=C(\CCC=C(C)C)C(=O)Oc1ccc(CCO[N+](=O)[O-])cc1 (some centres not stated)	24.64	7.08	-126.19
CC(=O)O[C@H]1C[C@@]2(C)C(C[C@@H](O)C3[C@@]4(C)CC[C@@H](OC(=O)CO[N+](=O)[O-])[C@@H](C)C4CC[C@@]32C)/C1=C(\CCC=C(C)C)C(=O)OCc1ccccc1 (some centres not stated)	17.67	0.87	-43.62
CC(=O)O[C@H]1C[C@@]2(C)C(C[C@@H](O)C3[C@@]4(C)CC[C@@H](O)[C@@H](C)C4CC[C@@]32C)/C1=C(\CCC=C(C)C)C(=O)OCc1ccccc1 (some centres not stated)	15.54	-0.49	-62.82
CC(=O)O[C@H]1C[C@@]2(C)C(C[C@@H](O)C3[C@@]4(C)CC[C@@H](OC(=O)CCC(=O)OCCc5ccc(OCCO[N+](=O)[O-])cc5)[C@@H](C)C4CC[C@@]32C)/C1=C(\CCC=C(C)C)C(=O)OCc1ccccc1 (some centres not stated)	3.49	-4.49	-89.71
CC(=O)O[C@H]1C[C@@]2(C)C(C[C@@H](O)C3[C@@]4(C)CC[C@@H](OC(=O)C(C)N)[C@@H](C)C4CC[C@@]32C)/C1=C(\CCC=C(C)C)C(=O)OCc1ccccc1 (some centres not stated)	8.77	16.1	90.52
CC(=O)O[C@H]1C[C@@]2(C)C(C[C@@H](O)C3[C@@]4(C)CC[C@@H](OC(=O)CCCCO[N+](=O)[O-])[C@@H](C)C4CC[C@@]32C)/C1=C(\CCC=C(C)C)C(=O)OCc1ccccc1 (some centres not stated)	6.42	-3.76	-91.73
CC(=O)O[C@H]1C[C@@]2(C)C(CC(=O)C3[C@@]4(C)CC[C@@H](OC(=O)CCCCO[N+](=O)[O-])[C@@H](C)C4CC[C@@]32C)/C1=C(\CCC=C(C)C)C(=O)OCc1ccccc1 (some centres not stated)	10.79	-1.47	-85.18
CC(=O)O[C@H]1C[C@@]2(C)C(C[C@@H](O)C3[C@@]4(C)CC[C@@H](OC(=O)c5ccccc5C(=O)Nc5cccc(N)c5)[C@@H](C)C4CC[C@@]32C)/C1=C(\CCC=C(C)C)C(=O)OCc1ccccc1 (some centres not stated)	1.34	1.55	-66.02
CC(=O)O[C@H]1C[C@@]2(C)C(C[C@@H](O)C3[C@@]4(C)CC[C@@H](OC(=O)c5ccccc5C(=O)Nc5ccc(N)cc5)[C@@H](C)C4CC[C@@]32C)/C1=C(\CCC=C(C)C)C(=O)OCc1ccccc1 (some centres not stated)	5.38	25	-105.92
